# Reference: the supplement of paper PMC3334620
# In all, about 33,000 sequences were measured (“E-score (-0.5 to 0.5)”: median about -0.012, highest 2% from about 0.29 on). What follows is part of a selection rich in the highest values, with near analogues and random picks from the rest.
# Molecular target: T1, Ybr033w (UniProt P38073)
# T1 sequence: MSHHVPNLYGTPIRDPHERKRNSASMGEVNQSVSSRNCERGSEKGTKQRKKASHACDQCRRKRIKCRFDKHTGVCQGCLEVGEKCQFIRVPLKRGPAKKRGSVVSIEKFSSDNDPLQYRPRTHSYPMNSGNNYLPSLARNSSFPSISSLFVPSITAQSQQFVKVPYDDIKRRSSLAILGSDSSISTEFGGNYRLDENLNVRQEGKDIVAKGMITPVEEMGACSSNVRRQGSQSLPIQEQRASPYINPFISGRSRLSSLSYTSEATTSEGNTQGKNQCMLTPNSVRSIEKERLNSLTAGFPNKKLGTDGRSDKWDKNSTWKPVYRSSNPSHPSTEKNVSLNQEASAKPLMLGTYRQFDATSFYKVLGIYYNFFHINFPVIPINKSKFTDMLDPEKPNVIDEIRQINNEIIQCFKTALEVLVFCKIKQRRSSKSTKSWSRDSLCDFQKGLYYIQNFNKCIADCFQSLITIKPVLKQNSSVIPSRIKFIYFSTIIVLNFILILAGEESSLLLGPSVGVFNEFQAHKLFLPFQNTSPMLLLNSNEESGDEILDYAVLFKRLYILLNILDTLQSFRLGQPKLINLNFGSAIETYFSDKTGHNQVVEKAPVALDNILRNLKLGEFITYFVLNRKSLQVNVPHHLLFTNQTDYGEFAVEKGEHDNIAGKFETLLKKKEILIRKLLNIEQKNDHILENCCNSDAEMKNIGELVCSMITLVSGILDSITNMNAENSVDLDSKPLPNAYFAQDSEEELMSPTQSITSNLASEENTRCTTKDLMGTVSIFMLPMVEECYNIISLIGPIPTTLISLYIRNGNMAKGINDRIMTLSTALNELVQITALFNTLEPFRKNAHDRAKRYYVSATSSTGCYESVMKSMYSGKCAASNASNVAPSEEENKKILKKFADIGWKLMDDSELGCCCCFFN
# Test: PBM E-score (8-mer binding enrichment) (E-score (-0.5 to 0.5)); higher = stronger / more preferred TF binding
# Conditions: protein concentration: 200 nM; construct: GST-full length
# Experimental: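 Universal 'all 10-mer' protein binding microarrays (Agilent AMADID 015681) probed with GST-tagged S. cerevisiae TFs (full-length or DBD) made by in vitro transcription/translation (PURExpress), about 100-200 nM. Bound TF was detected with fluorescent anti-GST. Each ungapped 8-mer (which stands for itself and its reverse complement) is scored by the PBM enrichment score (E-score), a modified Wilcoxon-Mann-Whitney statistic from -0.5 to +0.5, computed with the Universal PBM Analysis Suite. Scale: above 0.35 generally sequence-specific binding.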
row,Sequence,PBM E-score
1,AGAATTAC,0.181
2,CCGGATCC,-0.129
3,AGGATGCC,-0.102
4,ATTTACAC,0.00495
5,GATAATGC,0.115
6,CCTATTCG,-0.149
7,CGGATTAG,-0.0597
8,CCGGAAGG,0.0448
9,AGTTTATG,0.2
10,TGACCACA,0.0413
11,ATTATTTA,0.373
12,AAAATTTA,0.269
13,AAATTTAG,0.278
14,AGCTCACG,-0.088
15,CTGGCCGC,-0.0871
16,ATTAATTG,0.268
17,GTTAATGA,0.12
18,CAGATATA,0.175
19,AGGATAAT,0.36
20,GTTATCCA,0.0783
21,TAAAGGAA,0.162
22,CATACAAA,0.246
23,AAATTTCG,0.139
24,AATCTACG,-0.0149
25,CGAATATA,0.156

row,Sequence,PBM E-score
1,ACTCAGAA,0.11
2,ACCCGAAG,-0.0833
3,ATTATAAG,0.237
4,ATTGGTCG,-0.0127
5,AATTTATC,0.398
6,AAAAATCC,0.287
7,ATGATTCA,0.127
8,AGCACTGC,-0.022
9,CTACAGCA,0.0371
10,AGACTGCC,-0.219
11,ACTAGTCG,-0.166
12,AAGTATAT,0.302
13,CTGCTCTC,-0.153
14,ACTTTTAG,0.0501
15,CATTTACA,0.197
16,AAGAAGAA,0.185
17,CAGCATAG,-0.0334
18,GGCTGTAA,-0.0501
19,AGTATTAG,0.174
20,ACTAATTA,0.281
21,ACATAATC,0.205
22,ATTAATTA,0.387
23,TACTCACA,0.158
24,CTGCCCAC,-0.165
25,ATTATATA,0.297

row,Sequence,PBM E-score
1,CCGGATAA,0.454
2,AGTTAAAA,0.298
3,AAGATAAA,0.257
4,CACAGCCA,-0.174
5,AACAAATC,0.315
6,ATAGATTG,0.107
7,ACCTGAAC,-0.219
8,AAGAATAG,0.204
9,CATTTCAA,0.242
10,TTCCGGAA,0.316
11,GAAAATGA,0.085
12,ATAATCCA,0.327
13,CTTGTAGA,-0.145
14,AAATAGTC,0.0679
15,AGGATAAG,-0.0801
16,CGAAGAAA,0.156
17,ATTGAGTA,0.29
18,CTGATTCC,-0.0421
19,ATTAACGG,0.159
20,GTTAATCA,0.277
21,ACATATTG,0.193
22,AGCAATGA,0.13
23,GACGCAGA,-0.127
24,ACACTCTA,0.121
25,AATACAAC,0.271

row,Sequence,PBM E-score
1,GAATCACC,0.136
2,ACGAAGAC,-0.177
3,ATAGGTGG,-0.108
4,AAAATAAA,0.319
5,ATTAAACG,0.27
6,CTATTAAA,0.196
7,AACTGAGA,0.0375
8,AACAAATT,0.374
9,GCTAGGCA,-0.146
10,CCATAATA,0.264
11,ACCTTCCG,-0.032
12,ATGTGCTA,0.208
13,ACCAGCAT,0.0255
14,CATTATCA,0.138
15,AATATTCT,0.248
16,AACAAATA,0.285
17,ATTAGATC,0.0257
18,CACTTTAG,0.112
19,ACCGGCCA,-0.314
20,TAAAACAA,0.177
21,ACGGACGT,-0.144
22,AGTGAAAA,0.183
23,ACATACAT,0.226
24,AGGGAAAA,0.296
25,CACATCAA,0.127

row,Sequence,PBM E-score
1,CCGGGCAG,-0.122
2,ATAGTGGA,0.0933
3,GACGACAA,0.293
4,ATAAACAC,0.241
5,AATAATGG,0.162
6,GGATGAAC,0.292
7,CGTGACAC,-0.127
8,AGATTATC,0.301
9,ATCCGGGG,0.181
10,TACTGCCA,0.038
11,AACGATGG,-0.0425
12,AAAAATAA,0.275
13,ATTATCCC,0.321
14,GTCTGAGA,-0.163
15,ATATTTTC,0.342
16,AATTTACA,0.134
17,AATGTTCA,0.0556
18,ACTGAACC,0.00627
19,ACCATCAA,0.137
20,TTCAAAAA,0.239
21,ACCAAAAC,0.0839
22,GATAAATA,0.4
23,AATTTTCC,0.468
24,GAACATCC,0.303
25,AGTTCTTC,0.3

row,Sequence,PBM E-score
1,AGGGAAAT,0.00233
2,CCGCTAAC,-0.0857
3,AACTATAG,0.104
4,ATCCACAT,0.224
5,AGGACAAA,0.17
6,AGGATGAA,0.187
7,ACCAATAA,0.107
8,ACATATTA,0.349
9,GGCGACCC,-0.301
10,AAATATCG,0.247
11,GGTCCGAA,-0.0173
12,GAATATTC,0.344
13,GAGTGAAA,0.129
14,AACAGGTG,-0.0949
15,TTATTCAA,0.253
16,TAAACTTA,0.166
17,CGGAAGAG,-0.108
18,ACGGCTTG,-0.0473
19,GGAATTAA,0.349
20,GATATCGC,0.119
21,AATTAATT,0.214
22,CAAGATTA,0.185
23,GCTTAATA,0.0557
24,AGAAATAT,0.299
25,CGACAAAC,0.0224

row,Sequence,PBM E-score
1,TAATAGAA,0.198
2,AACCTTTC,-0.0863
3,CATGATTC,-0.131
4,CGCATAAA,0.297
5,GATACATC,-0.0274
6,ACATCAGG,0.038
7,ATTTCCTC,0.176
8,ATGCTGCG,-0.15
9,ACTCTTCC,-0.0223
10,TTCGCAAA,0.225
11,GCTGCTAC,-0.175
12,AAGTATAG,0.12
13,CAGGCTGC,-0.118
14,AATATCAT,0.294
15,TTAGTAAA,0.301
16,ATCAATTA,0.365
17,ATTAACCA,0.0788
18,ACCTTTAA,0.126
19,AAAAATGA,0.233
20,GAGTATCA,0.0233
21,ACAAAAAT,0.308
22,GATCTTCA,0.0894
23,CCACCTCA,-0.134
